In the supplement of paper PMC13380429:

Tested on: Vero E6 infected with SARS-CoV-2
Assay: inhibition of SARS-CoV-2 cytopathic effect; higher = more antiviral protection, active = above 15
Settings: 48 h

Measured: inhibition of SARS-CoV-2 cytopathic effect

O=C(Nc1cccc2c(=O)cc(-c3nnn[nH]3)oc12)c1ccc(OCCCCc2ccccc2)cc1 [pranlukast]
inactive: 1 nM -0.09% | 8.33 nM 2.87% | 100 nM 0.47% | 833.33 nM -3.27% | 10000 nM 1.15%

CC(=O)Nc1ccc(NC(=S)NC(=O)c2ccc(C(C)(C)C)cc2)cc1 [tenovin-1]
inactive: 1 nM -0.23% | 8.33 nM 0.85% | 100 nM 1.6% | 833.33 nM -7.1% | 10000 nM -8.92%

Cc1cccc(-c2n[nH]cc2-c2ccc(F)c(-c3cnn(CCO)c3)c2)n1
inactive: 1 nM 3.99% | 8.33 nM 1.16% | 100 nM -2.29% | 833.33 nM -0.9% | 10000 nM -3.66%

C=C(C)[C@@H]1CC[C@]2(C(=O)O)CC[C@]3(C)[C@H](CC[C@@H]4[C@@]5(C)CC[C@H](O)C(C)(C)[C@@H]5CC[C@]43C)[C@@H]12 [betulinic-acid]
inactive: 1 nM -1.47% | 8.33 nM -3.53% | 100 nM -2.01% | 833.33 nM 0.38% | 10000 nM 0.04%

CC(C)(CO)Cc1cc(C(C)(C)C)c(O)c(C(C)(C)C)c1
inactive: 1 nM -1.21% | 8.33 nM -2.15% | 100 nM 1.59% | 833.33 nM 4.34% | 10000 nM -0.79%

CC(=O)[O-].CC(=O)[O-].N.NC1CCCCC1.[Cl-].[Cl-].[Pt+4] [satraplatin]
active: 10000 nM 23.8%
inactive: 1 nM 3.89% | 8.33 nM -0.13% | 100 nM 2.26% | 833.33 nM 1.69%

CCCCCCCCCC(=O)OCCN1CCN(CCCN2c3ccccc3Sc3ccc(C(F)(F)F)cc32)CC1 [fluphenazine-decanoate]
inactive: 1 nM -6.37% | 8.33 nM -5.38% | 100 nM -8.72% | 833.33 nM -10.3% | 10000 nM -9.75%

C=C1C(=O)[C@]23[C@H](O)[C@H]1CC[C@H]2[C@@]12CO[C@]3(O)[C@@H](O)[C@@H]1C(C)(C)CC[C@@H]2O [Oridonin (Isodonol)]
active: 10000 nM 43.5%
inactive: 1 nM -0.74% | 8.33 nM 1.14% | 100 nM 0.8% | 833.33 nM 3.78%

CCC(=O)Nc1cccc(Oc2nc(Nc3ccc(N4CCN(C)CC4)cc3OC)ncc2Cl)c1
inactive: 1 nM -2.36% | 8.33 nM -1.81% | 100 nM -3.83% | 833.33 nM -2.5% | 10000 nM 1.78%

N=C(N)c1ccc(N2CCN(C3CCN(CC(=O)O)CC3)CC2)cc1
inactive: 1 nM -1.25% | 8.33 nM 0.6% | 100 nM 0.06% | 833.33 nM -0.33% | 10000 nM 1.5%

CN1[C@@H]2CC[C@H]1C[C@@H](OC(c1ccc(F)cc1)c1ccc(F)cc1)C2 [3-alpha-bis-(4-fluorophenyl)-methoxytropane]
inactive: 1 nM 0.13% | 8.33 nM 1.33% | 100 nM -2.46% | 833.33 nM -1.34% | 10000 nM -5.09%

Cc1cc(CN2CCN(c3c(Br)cnc4nc(-c5ccc(N6CCN(C)CC6)cc5)[nH]c34)CC2)no1
inactive: 1 nM -1.63% | 8.33 nM -1.4% | 100 nM -0.54% | 833.33 nM -5% | 10000 nM -6.41%

Cc1nc[nH]c1CCN [4-methylhistamine]
inactive: 1 nM -0.91% | 8.33 nM -0.74% | 100 nM -0.39% | 833.33 nM -2.08% | 10000 nM 0%

CCCCCCCCCCCCCCCCOP(=O)([O-])OCC[N+](C)(C)C [miltefosine]
inactive: 1 nM -3.26% | 8.33 nM -0.08% | 100 nM 0.27% | 833.33 nM 0.17% | 10000 nM 3.55%

O=[N+]([O-])O[C@@H]1CO[C@H]2[C@@H]1OC[C@@H]2O [isosorbide-mononitrate]
inactive: 1 nM -2.43% | 8.33 nM -1.06% | 100 nM -1.7% | 833.33 nM 2.64% | 10000 nM 1.45%

COc1ccc(CC(C)NCC(O)c2ccc(O)c(NC=O)c2)cc1 (stereo not given) [formoterol]
inactive: 1 nM 0.12% | 8.33 nM 2.33% | 100 nM 1.69% | 833.33 nM 0.54% | 10000 nM 10.8%

CN1[C@@H]2C[C@@H](OC(=O)[C@H](CO)c3ccccc3)C[C@H]1[C@@H]1O[C@@H]12
inactive: 1 nM 1.79% | 8.33 nM 1.73% | 100 nM 1.2% | 833.33 nM 1.41% | 10000 nM 0.06%
